PAX8 inh HTS = inhibitors of PAX8-driven TPO luciferase reporter, primary screen, RMG-I cells, single concentration | SteadyGlo, 24 h | inhibition, % at 12.6 µM | 360,000 compounds, 1.2% hits;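 active = mean replicate inhibition at least 60% with every replicate also reaching 60%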;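 also: luciferase light reporting Pax8 driven TPO promoter activity; plate controls were median of neutral control wells for no effect and mitoxantrone controls for full effect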
Beta cell apopt = inhibitors of cytokine-induced beta cell apoptosis, primary screen, luminescence | INS-1E cytokine-induced death, ATP luminescence, 48 h; percent of positive-control rescue, neutral wells zero | protection from apoptosis, % (no concentration beside the values) | 300,000 compounds, 0.8% hits | AID 435005, 2010;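 active = Every replicate reaches about 75%, or at least half do and their mean reaches it too, limit read from the data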;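 also: 0% = cytokine-treated negative control wells and 100% = positive control rescue; higher means more ATP so stronger rescue from cytokine killing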
Mdm2-MdmX inh = inhibitors of human Mdm2-MdmX association, primary screen, cell-based, luminescence, split luciferase, SaOS-2, uHTS; inhibition, % at 8 µM; AID 485346, 2010; Protein Mdm4 (Homo sapiens) + E3 ubiquitin-protein ligase Mdm2 (Homo sapiens), …; 330,000 compounds, 3% hits; SaOS-2 split-luciferase Mdm2/MdmX complementation;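 active = inhibition of at least 50% at 8 µM in the primary screen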
Target sequence (O15151 whole entry, looked up): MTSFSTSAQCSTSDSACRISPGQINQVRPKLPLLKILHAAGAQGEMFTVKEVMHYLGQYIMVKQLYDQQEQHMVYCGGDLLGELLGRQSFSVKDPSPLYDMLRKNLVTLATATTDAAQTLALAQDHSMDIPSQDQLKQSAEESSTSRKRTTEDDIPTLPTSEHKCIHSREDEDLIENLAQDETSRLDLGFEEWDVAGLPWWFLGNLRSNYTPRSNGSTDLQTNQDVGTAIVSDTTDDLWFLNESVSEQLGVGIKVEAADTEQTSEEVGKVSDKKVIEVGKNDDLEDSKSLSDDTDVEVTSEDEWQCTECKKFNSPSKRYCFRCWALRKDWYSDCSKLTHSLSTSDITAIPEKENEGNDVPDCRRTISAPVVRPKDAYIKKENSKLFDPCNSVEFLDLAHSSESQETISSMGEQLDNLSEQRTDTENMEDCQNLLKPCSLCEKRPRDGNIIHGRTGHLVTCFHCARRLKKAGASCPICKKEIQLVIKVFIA
Target sequence (Q00987 whole entry, looked up): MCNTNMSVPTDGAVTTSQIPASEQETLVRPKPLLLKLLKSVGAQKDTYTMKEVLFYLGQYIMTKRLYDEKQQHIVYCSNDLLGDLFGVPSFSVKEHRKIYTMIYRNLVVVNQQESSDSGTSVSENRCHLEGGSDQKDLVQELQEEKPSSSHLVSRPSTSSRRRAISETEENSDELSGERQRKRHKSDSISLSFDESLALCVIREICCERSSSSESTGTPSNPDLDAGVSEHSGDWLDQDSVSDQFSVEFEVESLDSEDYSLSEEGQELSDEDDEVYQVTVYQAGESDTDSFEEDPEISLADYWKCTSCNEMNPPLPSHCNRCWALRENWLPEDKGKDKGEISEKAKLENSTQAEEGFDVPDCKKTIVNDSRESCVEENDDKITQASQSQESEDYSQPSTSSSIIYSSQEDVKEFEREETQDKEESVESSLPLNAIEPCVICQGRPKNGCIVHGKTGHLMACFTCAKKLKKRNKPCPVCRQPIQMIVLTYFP
Gli-Sufu block = Gli-Sufu pathway antagonists, primary screen, luciferase luminescence, Sufu-KO-LIGHT cells, uHTS | 340,000 compounds, 0.74% hits | AID 588413, 2011 | Sufu-KO-LIGHT fibroblasts, Gli luciferase reporter luminescence | inhibition, % at 5 µM;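 active = inhibition above about 55%, limit read from the data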;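 also: 0% = DMSO-treated cells and 100% = wells with medium but no cells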
Shn3 inh set2 = reduction of Shn3 3'UTR firefly luciferase signal, primary screen, Schnurri-3 inhibitor project, cell-based, Clone20 osteoblasts, set 2; inhibition, % at 12.5 µM; AID 588674, 2011; Clone20 osteoblast Shn3 3'UTR firefly luciferase, 24 h; 360,000 compounds, 0.52% hits;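 active = mean inhibition of at least 75% with every replicate also reaching 75%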;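 also: 0% = median of neutral control wells and 100% = pilot-screen positive control compound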
CSC inhib = cancer stem cell viability inhibitors, primary screen, luminescence; cancer stem cell-like cells viability; inhibition, % at 7.5 µM; 300,000 compounds, 1.1% hits; AID 2717, 2010; in the data active = inhibition above about 75%; tested in HMLE shEcad cells
Mdm2-MdmX conf = Mdm2-MdmX complex disruptors, retested hits, confirmation, luminescence, single concentration; shares compounds with Mdm2-MdmX inh; Mdm2-MdmX binding, luminescent assay; inhibition, % at 8 µM; 10,000 compounds, 55% hits; in the data active = inhibition above about 40%
FLuc counter = full-length luciferase signal inhibition, confirmation, counter-screen for Mdm2/MdmX interaction inhibitor project, cell-based, single concentration, SaOS-2. SaOS-2 full-length luciferase counterscreen, luminescence. AID 504607, 2011. shares compounds with Mdm2-MdmX inh. 6,200 compounds, 77% hits. inhibition, % at 8 µM;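 active = mean inhibition at 8 µM reaching about 37%, which flags the compound as non-specific, limit read from the data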;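 also: p53-null SaOS-2 cells with luciferase driven by a doxycycline-inducible promoter; compound on cells about two nights before reading with doxycycline added after day one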
Active calls of the source: *; . = not tested or not shown. A selection: hits, their analogues and other compounds. The true share with any hit is near 4%.

SMILES	PAX8 inh HTS	Beta cell apopt	Mdm2-MdmX inh	Gli-Sufu block	Shn3 inh set2	CSC inhib	Mdm2-MdmX conf	FLuc counter
COc1ccc2c3c([nH]c2c1)[C@@H](CO)N(Cc1ccccc1F)CC31CN(C(=O)C2CCCC2)C1	17	.	.	.	.	.	.	.
CCCNC(=O)N1C[C@@H](O)COC[C@@H]2O[C@@H](CC(=O)N[C@@H]3CCN(Cc4ccccc4)C3)CC[C@H]21	0	.	.	.	.	.	.	.
COc1ccc(N=C2SCC(c3ccc([N+](=O)[O-])cc3)=NN2CCO)cc1	12	5	-18	-15	10	6	.	.
COc1ccc(C(NC(=O)C2CCCCC2)c2c(O)ccc3ccccc23)cc1 (stereo unspecified)	31	4	53*	-9	13	17	13	.
CCOC(=O)C1(Nc2nccs2)Sc2ccccc2NC1=O (stereo unspecified)	.	-2	57*	-6	-74	52	62*	58*
C[C@@H]1CN([C@@H](C)CO)C(=O)c2cc(NS(=O)(=O)c3cccs3)ccc2O[C@@H](C)CCCCO[C@H]1CN(C)Cc1ccc(C(=O)O)cc1	0	.	.	.	.	.	.	.
COc1ccc(-c2csc(N(CCCN(C)C)C(=O)c3ccccc3Cl)n2)cc1	12	7	71*	30	-4	24	49*	84*
O=C(C[C@H]1CC[C@H](NC(=O)Nc2cc(F)ccc2F)[C@@H](CO)O1)NCc1ccccn1	6	.	.	.	.	.	.	.
COc1ccc(C(=O)NC(=S)Nc2cc3oc4ccccc4c3cc2OC)cc1	17	-4	25	3	4	-2	.	.
NS(=O)(=O)c1ccc(CNC(=O)c2cc(-c3ccccn3)nc3ccc(Cl)cc23)cc1	-3	.	51*	-3	-13	-15	14	.
CC(C)c1cn(CC[C@H]2CC[C@@H](NC(=O)C3CCC3)[C@H](CO)O2)nn1	2	.	.	.	.	.	.	.
CCC1C(=NO)C(CC)C(c2ccccc2)NC1c1ccccc1 (stereo unspecified)	24	25	52*	6	44	64	37	.
CCN(C(=O)c1ccc2c(Cl)c3c(nc2c1)CCC3)c1ccc(C)c(C)c1	-3	11	53*	17	9	.	43*	82*
CC(=O)Nc1ccc(C(=O)CCl)cc1	.	-21	67*	12	2	43	29	.
COc1ccc(OC2C(=O)N(Cc3ccc(F)cc3)C2c2ccc(OC)c(OC)c2)cc1 (stereo unspecified)	.	.	-13	4	3	.	.	.
Cc1ccc(-c2nn3c(C)nnc3c3ccccc23)cc1S(=O)(=O)NC(C)c1ccccc1 (stereo unspecified)	.	34	62*	-11	14	-3	30	.
CNC(=O)C[C@@H]1CC[C@H]2[C@@H](COc3ccc(NC(=O)Nc4cccc(F)c4)cc3C(=O)N2C)O1	-10	.	.	.	.	.	.	.
Oc1ccccc1N=N/C(=N/Nc1ccccc1O)c1ccccc1	21	1	-12	1	-7	18	.	.
O=C(CC(F)(F)F)N1C[C@H]2[C@@H](c3ccccc31)[C@@H](CO)N2C(=O)c1ccncc1	8	.	.	.	.	.	.	.
COc1cc(-c2nc3ccc4ccccc4c3c3c2CCC3)cc(OC)c1O	-7	1	40	-7	13	8	.	.
COc1ccc(-n2ncc(Cl)c(Cl)c2=O)cc1	105*	.	100*	10	98*	.	99*	52*
CSc1nnc(NC(=O)c2nc(S(=O)(=O)Cc3ccccc3)ncc2Cl)s1	17	.	99*	11	96*	.	94*	2
O=C(C[C@H]1C[C@H]2c3cc(NC(=O)Cc4ccncc4)ccc3O[C@H]2[C@H](CO)O1)NCCN1CCCCC1	1	.	.	.	.	.	.	.
COc1ccccc1NC(=O)N(Cc1ccco1)Cc1cc2cc(C)cc(C)c2[nH]c1=O	.	7	53*	-2	15	0	37	.
COc1cc(Br)cc(/C=N/NC(=O)Cc2ccc(C(F)(F)F)cc2[N+](=O)[O-])c1O	24	100*	52*	5	20	40	70*	33
SMILES	PAX8 inh HTS	Beta cell apopt	Mdm2-MdmX inh	Gli-Sufu block	Shn3 inh set2	CSC inhib	Mdm2-MdmX conf	FLuc counter
CCOC(=O)c1sc2nc(CSc3ccccc3)nc(N3CCC(C(N)=O)CC3)c2c1C	13	-4	30	-8	32	39	.	.
COC1(OC)C(/C=C/c2ccc(Cl)cc2)C(C#N)(C#N)C1(OC)OC (stereo unspecified)	.	-17	88*	9	18	-13	57*	23
CN(C)CCCN(C(=O)CCc1ccccc1)c1nc2ccc(Cl)cc2s1	22	5	50*	14	-26	70	35	54*
CN(C)S(=O)(=O)c1ccc(C(=O)Nc2nnc(-c3ccc4c(c3)CCCC4)o2)cc1	-5	15	60*	0	47	23	23	.
C[C@H]1CCCCO[C@H](CN(C)Cc2ccc3c(c2)OCO3)[C@@H](C)CN([C@@H](C)CO)C(=O)c2cc(NC(=O)C3CCCCC3)ccc2O1	-7	.	.	.	.	.	.	.
CN1[C@@H]2c3ccc(C4=CCCCC4)c(=O)n3C[C@H]1[C@H](CO)[C@H]2C(=O)NCc1cccc(F)c1	-2	.	.	.	.	.	.	.
COc1ccc2nc(Nc3nc(CSc4nc5ccccc5[nH]4)cc(=O)[nH]3)nc(C)c2c1	29	77*	65*	-64	41	66	52*	46*
C[C@@H]1CN([C@@H](C)CO)C(=O)c2cc(NC(=O)CCN3CCOCC3)ccc2O[C@H]1CN(C)Cc1ccncc1	-1	.	.	.	.	.	.	.
Brc1ccc2ncnc(Nc3ccc(N4CCOCC4)cc3)c2c1	.	-9	62*	-19	-5	-3	66*	26
CC(C)(C)n1nnnc1C(c1ccccc1)N1CCN(c2ncc(C(F)(F)F)cc2Cl)CC1 (stereo unspecified)	5	.	.	.	.	.	.	.
CCN(CC)CCN(Cc1cc2ccc(C)c(C)c2[nH]c1=O)C(=S)NCc1ccco1	10	-5	88*	30	25	-2	54*	82*
O=C(Nc1ccc(C(F)(F)F)cc1)N[C@H]1CC[C@@H](CCNC(=O)c2ccccc2F)O[C@H]1CO	15	.	.	.	.	.	.	.
O=C(O)c1ccccc1C(=O)Nc1ccccc1	-8	.	1	1	-8	-2	.	.
C=CC[C@@H](CC(=O)N[C@H](CO)Cc1ccccc1)C(=O)N[C@H](COC(=O)[C@@H](CC=C)Cc1ccc(F)cc1)C(C)(C)C	13	1	37	-6	22	5	.	.
COc1ccc(-c2cc(C(=O)NNC3=NCCC3)c3c(C)nn(-c4ccccc4)c3n2)cc1	24	41	69*	6	23	.	56*	34

High-throughput results from PubChem.
